# Assay results reported in the supplement of paper PMC6555819.
# Test system: PPARg:RXRa 30nM:10nM, anti-RXR (NR concentration 30 nM, RXRa partner concentration 10 nM)
# Assay: PBM binding z-score (relative to random genomic background probes); higher = stronger binding; sequences stand for … in GC…GCGATTGACAGCGTAGAATGAAGG
# Summary of the method: (§1)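 Regression normalization was applied to scanned fluorescence from custom Agilent 4×180K protein-binding microarrays. Before scanning, arrays were incubated 1 h with ligand-free nuclear receptor dimers, and binding was detected with antibodies against each partner (one per run). Binding z-scores use the random background probes as reference.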
row,Sequence,PBM binding z-score
1,TCTATTTGTTGAAGGGCAACCGACGAGTCCGTTT,3.99
2,AGAACGAGGGCTCGCTGAGTTGATAGCAGAGTAG,-0.528
3,GATACAGGGTAAAGGCCAGAGTACGCGTATTGAT,3.7
4,CCGACTGGGCCAAGGTCATTGATCAGTCAAAGCA,0.61
5,CTTCAAAGTTCAACTAAGGTAACGTAAAGCACGC,1.49
6,GCTATCAGTTGAAAGGGCAACCGAATGATTCTCG,1.35
7,ATCTCTAGGTAAAAGTTCCGTGAATCCCGAGGAT,2.6
8,TCGAGTAGGTTGGTCGGGGCATTCAGCCAACATA,0.981
9,AGAATGATGTTACCAAAGATCAGGGAAACGCTTG,0.0901
10,CCTACTGGGCCAAACAGGTCATTGATGCCGATAA,0.412
11,CCTACTTGGCCATCAGGTCATTGATATCAACGTT,0.665
12,CCTTACGGGTCAAGGTTAAAGCACGGGTGGTACG,2.38
13,TCTAGATGGTCACGGAGGTCACACACGACGGGTA,3.7
14,CAAACTAGGGCAAGAGGTCAAAGTCCGCTTCCCG,5.45
15,TCTTGTAGATCAGCAGGTTAAGAAAGCTGGCCAA,2.21
16,ATCGGAAGGTCGAAGGTGAGTATACCCACCCGAA,1.55
17,CCTTACGGGTCACGAGGATATAGCACGACGAGCG,2.94
18,TCTTGTAGATCAACAGGAGGTTAGGAAAGATCGA,2.59
19,CCTTACGGGTCACTGACGGGTTATAGCATTTGGA,1.63
20,TCTGATAGGTCAACGATGGTCAGCTAATCTGCTA,3.79

row,Sequence,PBM binding z-score
1,CAAACTAGGTCACAGAGGTCATAGTCCGTGCGTA,7.14
2,TCTATTAGTTGAAGGGCAAACGACGAGTCCGTTT,3.63
3,ATATGTAGGTTATCGGGTCGTTCAGTTTGCGCAT,2.24
4,CCGACTGGGGCATACGGTTACCATAAGCCAGCCC,0.00419
5,ACTCGGAGGACAAAGATCAGAGCTACGCCAGTGA,0.508
6,AGAATGAGGTTATACGTCGATCAGGGAAGAAAGT,1.45
7,AGAATGAGGTTAAGCTCAGGGAAACAGAATACAT,0.895
8,CGTCCAAGGTCATAGGAGGTCAGAGAAGACAGAT,2.71
9,CGTCAAAGTTCAATTAAGGTAACGTAAAGCACGC,1.7
10,CTCGAAAGGTCGTACTCAGGTGAGTATACCAAAC,1.33
11,CTCGAAAGGTCGATTGAGGTGAGTATACGGATAA,0.642
12,CTCGAAAGGTCGTGCTCAGGTGCGTATACCAAAC,0.473
13,ATCTCTAGGTAAGACTCAGTTCACTGAAGAACGC,0.222
14,CCTTACGCGTCACTGACAGGTTATAGCATTTGGA,0.0399
15,TTACCAATGTGAAAGGTCGTTGATGCACGCCTTG,3.68
16,TAGCCTAGGTCATGCGGGCCAGAATAGTGTCGGC,0.103
17,CCTTACGAGTCACGAGGTTATAGCACGACGAGCG,-0.27
18,AGAATGAGGTTATACGTAGAACAGGGAAGAAAGT,1.07
19,CCTGCTGGGCCATCAGGTCATTGATATCAACGTT,-0.123
20,AGTCAAAGTTCACTAGCTAACGTAAGATTCAGCT,2.82

# Test system: PPARg:RXRa 90nM:30nM, anti-RXR (NR concentration 90 nM, RXRa partner concentration 30 nM)
# Assay: as above
# Summary of the method: as §1
row,Sequence,PBM binding z-score
1,TCTATTTGTTGAAGGGCAACCGACGAGTCCGTTT,3.24
2,AGAACGAGGGCTCGCTGAGTTGATAGCAGAGTAG,-0.552
3,GATACAGGGTAAAGGCCAGAGTACGCGTATTGAT,5.48
4,CCGACTGGGCCAAGGTCATTGATCAGTCAAAGCA,2.11
5,CTTCAAAGTTCAACTAAGGTAACGTAAAGCACGC,3.06
6,GCTATCAGTTGAAAGGGCAACCGAATGATTCTCG,2.69
7,ATCTCTAGGTAAAAGTTCCGTGAATCCCGAGGAT,3.7
8,TCGAGTAGGTTGGTCGGGGCATTCAGCCAACATA,0.513
9,AGAATGATGTTACCAAAGATCAGGGAAACGCTTG,0.313
10,CCTACTGGGCCAAACAGGTCATTGATGCCGATAA,1.43
11,CCTACTTGGCCATCAGGTCATTGATATCAACGTT,1.13
12,CCTTACGGGTCAAGGTTAAAGCACGGGTGGTACG,4.5
13,TCTAGATGGTCACGGAGGTCACACACGACGGGTA,4.04
14,CAAACTAGGGCAAGAGGTCAAAGTCCGCTTCCCG,6.96
15,TCTTGTAGATCAGCAGGTTAAGAAAGCTGGCCAA,1.66
16,ATCGGAAGGTCGAAGGTGAGTATACCCACCCGAA,3.07
17,CCTTACGGGTCACGAGGATATAGCACGACGAGCG,4.99
18,TCTTGTAGATCAACAGGAGGTTAGGAAAGATCGA,1.79
19,CCTTACGGGTCACTGACGGGTTATAGCATTTGGA,2.74
20,TCTGATAGGTCAACGATGGTCAGCTAATCTGCTA,4.21

row,Sequence,PBM binding z-score
1,CAAACTAGGTCACAGAGGTCATAGTCCGTGCGTA,7.77
2,TCTATTAGTTGAAGGGCAAACGACGAGTCCGTTT,2.94
3,ATATGTAGGTTATCGGGTCGTTCAGTTTGCGCAT,4.25
4,CCGACTGGGGCATACGGTTACCATAAGCCAGCCC,1.13
5,ACTCGGAGGACAAAGATCAGAGCTACGCCAGTGA,1.43
6,AGAATGAGGTTATACGTCGATCAGGGAAGAAAGT,2.25
7,AGAATGAGGTTAAGCTCAGGGAAACAGAATACAT,1.48
8,CGTCCAAGGTCATAGGAGGTCAGAGAAGACAGAT,5.09
9,CGTCAAAGTTCAATTAAGGTAACGTAAAGCACGC,3.44
10,CTCGAAAGGTCGTACTCAGGTGAGTATACCAAAC,2.46
11,CTCGAAAGGTCGATTGAGGTGAGTATACGGATAA,1.43
12,CTCGAAAGGTCGTGCTCAGGTGCGTATACCAAAC,2.05
13,ATCTCTAGGTAAGACTCAGTTCACTGAAGAACGC,0.475
14,CCTTACGCGTCACTGACAGGTTATAGCATTTGGA,0.241
15,TTACCAATGTGAAAGGTCGTTGATGCACGCCTTG,6.14
16,TAGCCTAGGTCATGCGGGCCAGAATAGTGTCGGC,1.54
17,CCTTACGAGTCACGAGGTTATAGCACGACGAGCG,0.183
18,AGAATGAGGTTATACGTAGAACAGGGAAGAAAGT,1.68
19,CCTGCTGGGCCATCAGGTCATTGATATCAACGTT,0.467
20,AGTCAAAGTTCACTAGCTAACGTAAGATTCAGCT,4.54
